# Laboratory results published in ChEMBL document CHEMBL3988442, “University of Dundee, Small-Polar-MMV Screening Library” (2021).
# Organism: Homo sapiens
# Assay: To identify inhibition of the IFN signalling (Jak-Stat) pathway via expression of an eGFP reporter gene under the control of an IFN-stimulated response element (ISRE) containing MxA promoter.
# Type: functional
# Set-up: scale not given: direction of the effect not stated beside the values
# Conditions: 30 µM
row,SMILES,Percent Effect [%]
1,Cc1cnn(CC2CCCCN2CCC(=O)Nc2cc(C)on2)c1 (centres undefined),-10.4
2,CNS(=O)(=O)Cc1ccc(CNC(=O)Nc2cn[nH]c2)cc1,18.9
3,Cc1c(C(=O)NC(CN2CCCC2=O)c2ccccc2)cnn1C (centres undefined),19
4,O=C(O)c1nnn(-c2ccc(F)c(F)c2)c1-c1ccncc1,-18.7
5,Cc1ccccc1CCNC(=O)C1CC(=O)N(CC(F)(F)F)C1 (centres undefined),25.2
6,CC(C)CN1CCCC2(CCN(C(=O)c3cnccn3)C2)C1 (centres undefined),0.321
7,O=C(NCC(F)(F)F)C1CSCN1S(=O)(=O)c1ccc(F)cc1 (centres undefined),7.19
8,CO[C@@H]1CC[C@H]2[C@H]1OCCN2C(=O)C1=CCCC1,-1.44
9,COCC1CN(Cc2ccc(C)o2)Cc2cn(C)nc21 (centres undefined),-4.89
10,Cc1cc(NC(=O)CCc2ccsc2)n(C)n1,-3.97
11,O=C(Cc1ccc(O)c(Cl)c1)N1CCCCC1CCn1cccn1 (centres undefined),0.632
12,Cc1cnn(CC(C)NCc2csc(-c3ccco3)n2)c1 (centres undefined),18.9
13,CCc1nnc2n1CCN(C(=O)c1ccc3nc(C)c(C)nc3c1)C2,-6.8
14,Cc1cc(CN(C)C(=O)NC(C)c2nncn2C)no1 (centres undefined),-0.22
15,COC(=O)CS(=O)(=O)CCC(=O)N1CCCC1c1ccsc1 (centres undefined),-6.88
16,CC(=O)N1CCN(S(=O)(=O)c2ccc(C)c(F)c2)CC1,12.6
17,CN(C)C(=O)CN1C[C@@H]2CC[C@H](C1)N(Cc1cc(F)ccc1F)C2,15.6
18,Cc1nn(C)c(N(C)C)c1CNCc1cccnc1-n1cncn1,-1.83
19,Cn1ccnc1CN1CCCCC1Cn1cccn1 (centres undefined),4.51
20,COc1cc(C(=O)N2CCC(c3n[nH]c(C4CC4)n3)CC2)ccc1C,8.43

row,SMILES,Percent Effect [%]
1,O=C(c1cccnc1)N1C[C@@H]2CC[C@H](C1)N(Cc1cccc(Cl)c1F)C2,8.1
2,Cc1cc(-c2cnn(CCNC(=O)c3cccnc3)c2C2CC2)on1,7.9
3,N#Cc1ccc(NCCNc2ccc(C(F)(F)F)cn2)nc1,104
4,Cc1nn(C)c(N(C)C)c1CNCc1cccc(CN(C)C(C)C)c1,-7.67
5,Cc1nnc(NC(=O)CN(C)CC2CCCN2c2cccnn2)s1 (centres undefined),17.7
6,Cc1cc(C(=O)NCc2cccnc2OC(C)C)no1,27.8
7,OC(CN1CCN(Cc2ccc(F)c(F)c2)CC1)C1CC1 (centres undefined),13.1
8,Cc1noc(C(C)N2CCN(CCC(=O)N3CCCCC3)CC2)n1 (centres undefined),21.2
9,CCc1nc2ccccc2c(=O)n1CC1(O)CCN(S(C)(=O)=O)CC1,17.4
10,Cn1ccc(CN2CCC(CCc3ccc(O)cc3)CC2)cc1=O,10.3
11,CCCNC(=O)N1CCN(Cc2cc(C)no2)CC1,2.72
12,Cc1cccc(OCCC(=O)N2CCN(S(=O)(=O)N(C)C)CC2)c1C,39.5
13,Cc1nc2n(n1)CC(NCc1cc(Cl)c3c(c1)OCCCO3)CC2 (centres undefined),6.53
14,COC(=O)N1CCCN(C(=O)NCc2ccc(Cl)s2)CC1,19.3
15,Cc1cc(C2CCCN(CCCNS(C)(=O)=O)C2)n[nH]1 (centres undefined),-2.96
16,CC(C)CC(=O)N1CCCn2cnc(CN3CCCC3=O)c2C1,-1.05
17,O=C(Nc1ccccn1)N(CCO)Cc1ccsc1,9.82
18,CCSCCC(=O)Nc1ncn(CC(=O)NCc2ccccc2)n1,5.59
19,OCCn1nccc1C1CCN(CCCOc2ccc(F)cc2)CC1,-5.47
